Screening data from PubChem.
Compounds with a hit are over-represented: about 4.5% of the library has one in this group of screens.
Gli-Sufu antag: antagonists of Gli-Sufu signaling. Sufu-KO-LIGHT fibroblasts, Gli luciferase reporter luminescence. inhibition, % at 5 µM. 0.74% of 340,000 active;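 active = inhibition above about 55%, limit read from the data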;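 note: 0% = DMSO-treated cells and 100% = wells with medium but no cells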
Mdm2-MdmX inh: disrupts the human Mdm2-MdmX interaction; O15151+Q00987; SaOS-2 split-luciferase Mdm2/MdmX complementation, luminescence; inhibition, % at 8 µM; 3% of 330,000 active;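 active = inhibition of at least 50% at 8 µM in the primary screen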
Target sequence (O15151 whole entry, looked up): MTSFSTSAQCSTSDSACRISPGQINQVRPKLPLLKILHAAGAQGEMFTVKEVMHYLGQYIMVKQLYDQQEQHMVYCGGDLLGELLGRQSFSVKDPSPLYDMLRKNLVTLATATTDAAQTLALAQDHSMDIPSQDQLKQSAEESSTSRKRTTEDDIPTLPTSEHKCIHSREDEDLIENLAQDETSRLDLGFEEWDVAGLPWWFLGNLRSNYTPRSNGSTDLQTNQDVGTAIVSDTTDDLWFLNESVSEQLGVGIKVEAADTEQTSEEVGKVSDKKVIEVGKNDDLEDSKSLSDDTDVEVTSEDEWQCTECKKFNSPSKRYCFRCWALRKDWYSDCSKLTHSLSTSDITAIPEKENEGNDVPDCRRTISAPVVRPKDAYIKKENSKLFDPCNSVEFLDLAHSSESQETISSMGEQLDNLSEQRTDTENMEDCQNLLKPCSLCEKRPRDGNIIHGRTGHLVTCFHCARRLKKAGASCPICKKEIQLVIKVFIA
Target sequence (Q00987 whole entry, looked up): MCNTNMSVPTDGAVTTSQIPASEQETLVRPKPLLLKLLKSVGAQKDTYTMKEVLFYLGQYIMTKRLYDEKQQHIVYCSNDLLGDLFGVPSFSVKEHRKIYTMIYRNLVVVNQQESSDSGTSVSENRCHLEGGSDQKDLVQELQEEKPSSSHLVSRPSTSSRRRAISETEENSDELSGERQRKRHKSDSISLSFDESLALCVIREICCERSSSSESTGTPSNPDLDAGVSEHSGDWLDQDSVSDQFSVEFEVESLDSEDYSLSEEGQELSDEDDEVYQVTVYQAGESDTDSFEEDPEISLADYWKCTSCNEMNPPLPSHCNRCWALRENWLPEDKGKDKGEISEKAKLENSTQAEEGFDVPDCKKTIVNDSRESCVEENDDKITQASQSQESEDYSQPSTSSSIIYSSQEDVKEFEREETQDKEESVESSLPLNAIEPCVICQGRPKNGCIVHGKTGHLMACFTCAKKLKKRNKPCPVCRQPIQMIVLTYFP
Jurkat NFkB inh: lowers PMA/ionomycin-induced NF-kB signal in Jurkat cells. PMA/ionomycin-induced NF-kB luciferase reporter, luminescence. inhibition, % at 4 µM. 0.53% of 330,000 active; in the data active = inhibition above about 50%
Beta cell apopt: blocks beta cell apoptosis | protection from apoptosis, % (no concentration beside the values) | INS-1E cytokine-induced death, ATP luminescence, 48 h; percent of positive-control rescue, neutral wells zero | 0.8% of 300,000 active;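 active = Every replicate reaches about 75%, or at least half do and their mean reaches it too, limit read from the data; inconclusive = At least half of replicates reach the limit but their mean does not; inactive = Under half of replicates reach the limit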;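 note: 0% = cytokine-treated negative control wells and 100% = positive control rescue; higher means more ATP so stronger rescue from cytokine killing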
697 NFkB inh: inhibitors of the PMA/ionomycin-induced NF-kB reporter in 697 B cells | 697 B-cell NF-kB luciferase reporter, 16 h | inhibition, % at 4 µM | 0.33% of 330,000 active | AID 435022; in the data active = inhibition above about 35%
CSC inhib: blocks cancer stem cells; 1.1% of 300,000 active; cancer stem cell-like cells viability, luminescence; inhibition, % at 7.5 µM; in the data active = inhibition above about 75%; inconclusive = no clear call, values can overlap the other calls; tested in HMLE shEcad cells
Mdm2-MdmX conf: human Mdm2/MdmX binding inhibition, confirmed | 55% of 10,000 active | luminescent assay | shares compounds with Mdm2-MdmX inh | inhibition, % at 8 µM; in the data active = inhibition above about 40%
Full FLuc ctr: full-length luciferase inhibition in Mdm2/MdmX counter-screen; AID 504607; inhibition, % at 8 µM; shares compounds with Mdm2-MdmX inh; SaOS-2 full-length luciferase counterscreen, luminescence; 77% of 6,200 active;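 active = mean inhibition at 8 µM reaching about 37%, which flags the compound as non-specific, limit read from the data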;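 note: p53-null SaOS-2 cells with luciferase driven by a doxycycline-inducible promoter; compound on cells about two nights before reading with doxycycline added after day one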
* marks the source's active call; other numbers are inactive results; ? = inconclusive; nt = no result shown.

SMILES	Gli-Sufu antag	Mdm2-MdmX inh	Jurkat NFkB inh	Beta cell apopt	697 NFkB inh	CSC inhib	Mdm2-MdmX conf	Full FLuc ctr
CC(OC(=O)Cc1ccc(Cl)cc1)C(=O)NC1CCCCC1C (stereo not given)	-4.1	13.1	2.1	nt	-0.6	nt	nt	nt
Cc1cccc(Cn2cc(/C=C/[N+](=O)[O-])c3ccccc32)c1	-5.3	57.5*	16.3	-0.5	6.4	108.6*	15.4	nt
COc1cc(/C=C/C(=O)OCC(=O)c2ccc(S(=O)(=O)N3CCCCC3)cc2)cc(OC)c1OC	-5.7	56.0*	-10.5	nt	-10.8	nt	34.5	nt
O=C(CN1C(=O)S/C(=C\c2ccccn2)C1=O)Nc1ccccc1	-5.5	15.9	2.9	0.5	13.9	-17.6	nt	nt
CCOC(=O)N1CCN(C(=O)c2c(Cl)cnn2C)CC1	4.0	10.6	2.2	-0.5	3.4	5.3	nt	nt
CCc1ccn2cc(-c3cc(-c4ccccc4)no3)nc2c1	55.7*	65.7*	29.1	13.4	-32.0	29.4	67.0*	95.2*
Cc1ccc(NC(=O)CSc2nnc(-c3ccncc3)o2)cc1	0.3	-13.3	5.8	-14.6	11.4	-7.9	nt	nt
COc1cc(OC)cc(C(=O)O/N=C(\N)c2cccc(C)c2)c1	-24.8	72.6*	-14.1	-7.3	-29.2	0.4	43.8*	105.0*
CC(=C/c1ccccc1)/C=N/n1c(-c2ccncc2)n[nH]c1=S	-7.3	73.6*	5.0	-28.0	1.4	-27.7	78.2*	53.2*
O=C(N/N=C/c1ccccc1F)c1cccc2ccccc12	-43.8	22.2	-4.2	-2.6	-53.5	25.6	nt	nt
COC(=O)[C@H]1[C@H]2C[C@@H]3c4[nH]c5cc(OC)ccc5c4CCN3C[C@H]2C[C@@H](OC(=O)/C=C/c2cc(OC)c(OC)c(OC)c2)[C@@H]1OC	-3.5	63.9*	6.0	4.4	18.6	4.4	36.5	70.0*
COc1cc(/C=C(/C#N)c2nc3ccccc3[nH]2)ccc1OCC(=O)Nc1ccccc1C(C)C	-0.8	100.4*	30.1	61.8	6.6	99.8*	79.2*	51.7*
CCn1c(NCc2ccccc2NS(=O)(=O)c2ccc(C)cc2)nc2ccccc21	3.3	39.7	10.2	0.2	-26.4	67.9	nt	nt
COc1ccc(Cl)cc1C(=O)NC(=S)Nc1cc(-c2nc3ccccc3[nH]2)ccc1C	9.2	75.6*	-50.0	7.0	-51.5	30.8	1.2	nt
O=C(OC(c1ccccc1)c1nccc2ccccc12)c1cccc([N+](=O)[O-])c1 (stereo not given)	-27.5	2.8	-27.7	7.3	-38.0	7.2	nt	nt
CCCCCCOC(=O)C[N+](C)(C)CCOC1CC2CCC1(C)C2(C)C (stereo not given)	-2.7	67.0*	14.4	123.1*	13.6	-6.0	73.8*	18.4
CC(=O)Nc1cccc(-c2cnc(N)c(C(=O)c3cccnc3)n2)c1	-6.5	90.0*	20.9	-38.0	-45.0	nt	93.4*	54.5*
O=C1/C(=C/c2ccncc2)SC(=S)N1Cc1ccccc1	7.6	42.7	10.2	nt	10.5	58.1	nt	nt
CCC1CCCCN1CCCNC(=O)c1cn(CC)c2ccc(S(=O)(=O)N(C)C3CCCCC3)cc2c1=O (stereo not given)	30.9	21.3	-21.0	1.4	-89.4	13.6	nt	nt
CCOc1cc(N2CCOCC2)c(OCC)cc1NC(=O)CN1C(=O)NC2(CCCCC2C)C1=O (stereo not given)	5.1	9.7	3.4	nt	8.6	nt	nt	nt
COc1ccc(C2CC(c3ccccc3C(F)(F)F)=NN2c2ccc(S(N)(=O)=O)cc2)cc1 (stereo not given)	8.4	67.0*	nt	nt	7.4	nt	62.0*	70.1*
COc1cc(SC)ccc1C(=O)NC(C)C	-4.1	4.1	4.1	-5.7	4.0	-2.5	nt	nt
Oc1cc(NCc2ccc(F)cc2)cc2cccnc12	22.8	55.5*	3.2	4.3	1.7	nt	16.9	nt
CCSc1ncc(/C=N/Nc2ccc([N+](=O)[O-])cc2)n1C	-84.7	69.2*	-122.8	nt	-136.2	10.0	-86.6	nt
N#Cc1c(N2CCCCC2)nc(N2CCCCC2)c2c1CCN(Cc1ccccc1)C2	13.6	52.9*	5.4	?	-2.5	-0.8	24.2	nt
